Screening results (PubChem BioAssay)
aSyn 5UTR act: Activators via SNCA 5'UTR binding, MLPCN. alpha-synuclein 5'UTR reporter, activators screen. activity score, % (tested at 7.5 µM), hits read low. hit rate 7.1% among 300,000. AID 1814, 2009; in the data active = activity score below about -60%
Active calls of the source: *. Not all results are given here.

SMILES | aSyn 5UTR act
Cc1ccc(-c2cc(-c3ccc(C)cc3)[n+](-c3ccc(C(=O)[O-])cc3)c(-c3ccc(C)cc3)c2)cc1 | 83.3
Nc1ccc2c(c1)oc1ccccc12 | -113.4*
O=C(Nc1ccc(Cl)c(Cl)c1)c1ccco1 | -170.5*
CC1CCC(C(C)C)C(OC(=O)Cn2c(COc3ccccc3)[n+](C)c3ccccc32)C1 (stereo unspecified) | 66.5
Cc1ccc2cc(C=C(C#N)C#N)c(Cl)nc2c1 | -78.8*
CN(C)C(=O)Oc1ccc2c(c1)O/C(=C\c1ccc(Cl)cc1)C2=O | -86.6*
CC1CCC/C=C/C2CC(O)CC2C(O)/C=C/C(=O)O1 (stereo unspecified) | 132.8
COc1ccc(OC)c(/C=N/OC(=O)Nc2ccc(Cl)cc2)c1 | -63.0*
Cc1cc(C(=O)CS(=O)(=O)c2ccccc2)cc(C)c1OC(=O)N(C)C | -71.0*
O=C1NC(=O)C(CCc2ccncc2)(Cc2cccc(Cl)c2Cl)C(=O)N1c1ccc(Br)cc1 (stereo unspecified) | 57.6
CN(C)C(=O)Oc1ccc(C(=O)c2ccccc2)cc1 | -68.1*
CC(Cc1ccccc1)NC(=O)NC(C)Cc1ccccc1 (stereo unspecified) | -133.8*
CC(Cc1ccccc1)NC(=O)c1ccc(N)cc1 (stereo unspecified) | -110.4*
COC(=O)C[C@]1(C(=O)OC)CN(C#N)N(c2ccc(Cl)cc2)C12c1ccccc1-c1ccccc12 | 95.8
Cc1cc(C(=O)CS(=O)c2ccc(F)cc2)cc(C)c1OC(=O)N(C)C (stereo unspecified) | -68.4*
C=CCN1C(=O)NC(=O)/C(=C/c2ccc(OC)c(COc3ccc(NC(C)=O)cc3)c2)C1=O | -63.8*
O=Cc1cn(Cc2ccc(F)cc2)c2ccccc12 | 70.7
Cc1ccc(-c2cc(-c3ccc(C)cc3)[n+](-c3ccccc3)c(-c3ccc(C)cc3)c2)cc1 | 76.0
Cc1c(OC(=O)N(C)C)ccc2c1O/C(=C\c1ccco1)C2=O | -133.7*
CN(C)c1ccc(-[n+]2c(-c3ccccc3)cc(-c3ccccc3)cc2-c2ccccc2)cc1 | 84.1
Nc1c(C(=O)NCc2ccco2)c2nc3ccccc3nc2n1CCN1CCCCC1 | -103.4*
CCOC(=O)c1cc2c(cn1)[nH]c1ccccc12 | -142.5*
Nc1ccccc1C(=O)OCC(=O)c1ccc2c(c1)OCCO2 | -63.7*
CN1C(=O)NC(=O)C(C)(C2=CCCCC2)C1=O (stereo unspecified) | -71.3*
c1ccc(CN2CCc3nc4ccccc4cc3C2)cc1 | -170.9*
SMILES | aSyn 5UTR act
CCCCCCn1c(=O)c(C(=O)Nc2cnccn2)c(O)c2ccccc21 | 66.6
CC(=O)O[C@@H]1/C=C/[C@](C)(O)C[C@@H](C)C/C=C/[C@H]2[C@@H]3O[C@]3(C)[C@@H](C)[C@H]3[C@H](Cc4ccccc4)NC(=O)[C@@]312 | 113.8
NC(=O)c1cn(C2OC(CO)C(O)C2O)c2ncnc(N)c12 (stereo unspecified) | 105.8
Nc1c2c(nc3sc4c(c13)CCCC4)CCCCC2 | -169.8*
O=C(Nc1cccc(Cl)c1)c1c(O)c2c(n(Cc3ccco3)c1=O)CCCC2 | -87.4*
CC(=O)Nc1ccccc1C(=O)OCC(=O)c1ccc2c(c1)OCCO2 | -61.6*
O=C1NC(=O)N(c2ccccc2)C(=O)/C1=C/C=C/c1ccco1 | -135.8*
C=C(C=O)C[C@@H]1C[C@H](O)C2OC3C[C@]4(C)OC5/C=C\CC6OC7C(CC=CCC6OC5CCCC4OC3CC2O1)OC1CC2OC3CC(=O)OC3C[C@@H](C)C[C@@]2(C)OC1C[C@@H]7C (stereo partly specified) | 112.8
O=c1c2ccccc2nc(Cc2ccccc2)n1-c1ccccc1 | -83.9*
COc1ccc2c(c1)/C(=C/c1cnc[nH]1)C(=O)N2 | -61.8*
Cn1ncnc2c(=O)n(C)c(=O)nc1-2 | 97.7
Fc1ccc(C(OCCN2CCN(CCCc3ccccc3)CC2)c2ccc(F)cc2)cc1 | 105.9
Cc1c2ccncc2c(C)c2c1[nH]c1ccccc12 | 114.1
C[C@H]1O[C@@H](OC2CC[C@]3(C=O)[C@H]4CC[C@]5(C)[C@@H](C6=CC(=O)OC6)CC[C@]5(O)[C@@H]4CC[C@]3(O)C2)CC2OC(C)(C)OC21 (stereo partly specified) | 95.7
C[C@H]1CCC[C@@H](O)CCC/C=C/c2cc(O)cc(O)c2C(=O)O1 | -170.2*
